Source: PubChem BioAssay AID1745847 (National Center for Advancing Translational Sciences (NCATS), 2022)
About 670 (32%) of roughly 2,100 compounds were called active. Inconclusive results (about 50%) are left out. The list shows a part of the results. Unmarked numbers belong to inactive results. Calls follow the shape of the dose curve; as a rule, active = well fitted inhibition curve with a large enough effect; inconclusive = small, poorly fitted or top-dose-only effect; inactive = no such curve, though single readings can be large or run the other way.

experiment: CMV-Luciferase Counterscreen for Inhibitors of ATXN expression; details: HEK-293 CMV-luciferase reporter, luminescence, 24 h; series mostly up to 57.5 µM; activity change, negative = inhibition: at the top concentration; also: nearly all actives have a fitted effect of over 55% in size
Source text: PI: Daniel Scoles Ph.D. University of Utah School of Medicine, Salt Lake City, Utah MLPCN Grant: NS073009 Spinocerebellar ataxia type 2 (SCA2) is a multisystem neurodegenerative disease caused by a dominantly acting mutation leading to expansion of a polyQ domain in the ataxin-2 protein (ATXN2). SCA2 patients develop progressive ataxia and later lose function in other neuronal systems. Prominent parkinsonian signs develop in some patients. Like many neurodegenerative disorders, no symptomatic or disease-modifying treatments are known. The primary objective of the proposed research is to identify compounds inhibiting ATXN2 expression and to test them for efficacy in SCA2 mouse models. We have developed a cell-based assay paired with an in vivo mouse model using identical luciferase expression constructs. This approach takes advantage of an ATXN2-luciferase transgene, with the luciferase gene flanked by the upstream and downstream portions of the ATXN2 gene. Here we describe a 5-7 dose quantitative high thoroughput screen (qHTS) for compounds lowering ATXN2 expression. We screened the NIH Molecular Libraries Small Molecule Repository (MLSMR) and NCGC's mechanistically annotated (MIPE) and drug repurposing (NPC) collections of compounds for lowering expression of an ATXN2-luciferase reporter in HEK-293 cells. The assay is a multiplexed cell viability assay to ensure target reduction in the absence of cytotoxicity. Secondary qHTS assays included a CMV-luciferase reporter expressed in HEK-293 cells as well as a biochemical assay using recombinant luciferase to detect inhibitors of the reporter enzyme. Compounds that inhibit ATXN2 expression but is not cytotoxic were selected for confirmatory and secondary screens.
PROTOCOL TABLE (as described by Inglese J, Shamu CE and Guy RK. 2007) SEQUENCE No. (e.g., 1, 2, 3, etc.); PARAMETER (e.g., Cells, Incubation, Reagent, etc.); VALUE; DESCRIPTION. 1; Cells; 4 uL; white, solid bottom, 1536-well Greiner assay plate. 2; Incubation; 2 hr; 37 degree C in 5% humidified CO2. 3; Compounds; 23 nL; Kalypsis pintool (Wako USA) equipped with a 1536-well pin head. 4; Incubation; 24 hr; 37 degree C in 5% humidfified CO2. 5; Reagent; 1 uL; Gly-Phe-7-Amino-4-trifluoromethylcoumarin. 6; Incubation; 30 min; 37 degree C in 5% humidfified CO2. 7; Detection; Fluorescence; Viewlux plate reader (PerkinElmer). 8; Reagent; 3 uL; SteadyGlo luciferase solution (Promega). 9; Incubation; 5 min; room temperature. 10; Detection; Luminescence; ViewLux plate reader (PerkinElmer). NOTES (numbers refer to Sequence numbers above) 1. HEK-293 cells expressing CMV-luciferase reporter (designated as SC cells) were suspended in phenol-red free DMEM and dispensed in assay plates using a Multidrop Combi dispenser (Thermo Fisher Scientific). 2. Assay plates were incubated. Evaporation was prevented by covering assay plates with metal lids containing holes to allow gas diffusion. 3. Compounds were added in a dose response manner with the final concentrations of 57, 11.4, 2.28, 0.46, 0.091, 0.018, 0.0037 uM. Vehicle-only plates, with DMSO being pin-transferred to columns 5-48, were inserted uniformly at the beginning and the end of each library to monitor and record any shifts in assay performance. 5. 125 uM Gly-Phe-7-Amino-4-trifluoromethylcoumarin (MP Biomedicals) working concentration was used at a final concentration of 25 uM. 7. To assess cell viability; the assay plates were read using the ViewLux high-throughput CCD imager (PerkinElmer), wherein single end-point fluorescence measurement was acquired (excitation 405/10; emission 540/25 nm). 8. Detection reagent SteadyGlo Luciferase (Promega) was added to the assay plate. 10. Luminescence is then measured on the ViewLux imager equipped with a clear emission filter using a 2 sec exposure. […]
% is scaled to controls: 0 for no effect and ±100 for the full control effect; potency is read from the fitted curve at half-maximal effect.

Row | SMILES | Potency | activity change, negative = inhibition
1 | Cc1nn(C)c(C)c1NC(=O)CSc1nc(Cc2ccccc2)nc2c1cnn2-c1ccccc1 |  | -7.1% [at 11.4 µM]
2 | COc1ccc(Nc2c3ccccc3nc3ccccc23)cc1 | 10 µM (active) | 
3 | c1nc(CCO[C@H]2CCCCO2)cc2cc3c(cc12)OCO3 | 3.16 µM (active) | 
4 | C/C(=N\NC(=O)CN(c1ccccc1)S(C)(=O)=O)c1ccccc1O | 12.6 µM (active) | 
5 | Cc1cc(/C=N/n2cnnc2)c(C)n1-c1ccc(OCc2ccc(Cl)cc2Cl)cc1 | 12.6 µM (active) | 
6 | Cc1ccc2[nH]c(O)c(N=NC(=O)C3CC3c3ccccc3)c2c1Br (stereo unspecified) |  | -21.9% [at 11.4 µM]
7 | CCc1ccc(-c2cc(C(F)(F)F)n3nc(C(=O)Nc4cnn(Cc5ccc(C)cc5)c4)cc3n2)s1 |  | -12.2%
8 | O=C(N/N=C\c1c(O)ccc2ccccc12)c1ccc(Cn2cccn2)o1 | 0.891 µM (active) | 
9 | CCCC(=O)NC(c1ccccc1)c1ccc2cccnc2c1O (stereo unspecified) | 2.24 µM (active) | 
10 | NC(N)=N/N=C/c1ccc2cccc(OCc3ccccc3)c2n1 | 22.4 µM (active) | 
11 | CC1(S(=O)(=O)O)CC(=O)c2ccccc2C1=O (stereo unspecified) | 28.2 µM (active) | 
12 | CC(C)Nc1nc(-c2ccccn2)nc(-c2ccccc2)c1C#N |  | -15.7%
13 | Cc1nc(-c2c(C(F)(F)F)noc2-c2ccc(O)cc2O)cs1 | 11.2 µM (active) | 
14 | CC1CCCCN1S(=O)(=O)c1ccc(C(=O)Nc2nnc(-c3ccncc3)o2)cc1 (stereo unspecified) | 8.91 µM (active) | 
15 | Cc1cnc(NC(=O)C2CC(=O)N(c3cccc(Cl)c3)C2)s1 (stereo unspecified) |  | 51.5% [at 11.4 µM]
16 | COc1cccc(CC2(CO)CCCN(Cc3[nH]c4ccc(C)cc4c3C)C2)c1 (stereo unspecified) |  | -14.8%
17 | CC(C)(C)c1nnc(N/N=C/c2ccccc2O)n(N)c1=O | 1.26 µM (active) | 
18 | CC(C)C(=O)NC(c1cccc([N+](=O)[O-])c1)c1ccc2cccnc2c1O (stereo unspecified) | 2.82 µM (active) | 
19 | Nc1ccc2cc3[nH]c4cc(N)ccc4c3nc2c1 |  | -29.2% [at 11.4 µM]
20 | O=c1oc2ccccc2c(O)c1Cc1cc(Cl)c2cccnc2c1O | 10 µM (active) | 
21 | O=C(CSc1n[nH]c(-c2ccccn2)n1)Nc1ccccc1 | 7.94 µM (active) | 
22 | Oc1c(C(Nc2ccccn2)c2cccnc2)cc(Cl)c2cccnc12 (stereo unspecified) | 12.6 µM (active) | 
23 | Fc1ccc2[nH]c3c(N4CCSCC4)ncnc3c2c1 | 3.16 µM (active) | 

Row | SMILES | Potency | activity change, negative = inhibition
24 | Nc1nc(N)c2cc(Sc3ccc4ccccc4c3)ccc2n1 | 10 µM (active) | 
25 | CCC1=C(OC(=O)N(CC)CC)N2C(=O)OC(=NCCc3c[nH]c4ccccc34)[C@]2(Cc2ccccc2)[C@H]2C1=CC[C@H]1C(=O)N(c3ccccc3)C(=O)[C@H]12 |  | -21.2%
26 | Cn1c(CO)cnc1S(=O)(=O)Cc1ccc([N+](=O)[O-])cc1 |  | -3.42%
27 | CN1CCN(CCNC(=O)c2ccc3nc(-c4ccc(F)cc4)c(-c4ccc(F)cc4)nc3c2)CC1 |  | -29.4%
28 | Oc1ccc(C2CNCc3sccc32)cc1O (stereo unspecified) |  | -3.02%
29 | O=C(N/N=C/c1ccc([N+](=O)[O-])s1)c1ccccc1 | 7.94 µM (active) | 
30 | CCn1c(CCC(=O)Nc2nc3c(s2)CCCC3)nc2cc(S(=O)(=O)N(C)C)ccc21 |  | 4.42% [at 11.4 µM]
31 | Cc1ccc(-n2c(-c3ccccc3)c[n+]3c2CCc2ccccc2-3)c(C)c1 | 0.794 µM (active) | 
32 | Cc1cc(C)c2c(CC(=O)Nc3ccc(Cl)cn3)coc2c1 |  | 21.1% [at 11.4 µM]
33 | Cc1cc(C(=O)N/N=C/c2cc(Br)cc([N+](=O)[O-])c2O)c2ccccc2n1 | 3.55 µM (active) | 
34 | COc1ccc(CCNC(=O)c2cc(-c3cc(C)cc(C)c3O)n[nH]2)cc1OC | 20 µM (active) | 
35 | CC[C@H]1CN2CCc3cc(OC)c(OC)cc3[C@@H]2C[C@@H]1C[C@H]1NCCc2cc(OC)c(OC)cc21 | 0.0794 µM (active) | 
36 | CCN(CC)c1ccc(/C=N/NC(=O)c2cccc(S(=O)(=O)N3CCOCC3)c2)c(O)c1 | 0.891 µM (active) | 
37 | O=C(Nc1nc(-c2ccccn2)cs1)c1ccc(F)c(S(=O)(=O)N2CCOCC2)c1 | 1.78 µM (active) | 
38 | CCN(CC)CCNc1ccc(CO)c2sc3ccccc3c(=O)c12 | 17.8 µM (active) | 
39 | Brc1cnc2nc(SCc3nc4ccccc4[nH]3)[nH]c2c1 |  | 361% [at 11.4 µM]
40 | COCCNC(=O)c1cccc(Nc2nc(-c3ccccc3)c3cc(Cl)ccc3n2)c1 | 15.8 µM (active) | 
41 | N/C(=C\C(=O)c1cc(Cl)ccc1O)C(Cl)(Cl)Cl |  | 21.6% [at 11.4 µM]
42 | Nc1nc(NCCc2ccccc2)nc(NCc2ccccc2)c1[N+](=O)[O-] |  | -24%
43 | O=[N+]([O-])c1cc(CN2CCN(c3ccccc3)CC2)c(O)c2ncccc12 | 7.94 µM (active) | 
44 | CC(C)(C)OC(=O)NNc1c2ccccc2nc2ccccc12 | 2.24 µM (active) | 
45 | Cn1c(=O)c2c(nc(CN3CCN(Cc4ccccc4)CC3)n2Cc2ccc(Cl)cc2)n(C)c1=O | 17.8 µM (active) | 
46 | Cc1ccc(C)c(OCCCC(=O)Nc2nccs2)c1 |  | 6.11%
